Results filed as inconclusive are left out. Activity calls are given as the source filed them. Unless noted, calls come from the whole dose curve.
Assays:
[1] = Nuclear factor erythroid 2-related factor 2/antioxidant responsive element (Nrf2/ARE) small molecule agonists: qHTS cell viability counter screen in human keratinocytes (AID 1919968; active = well fitted curve in the direction sought with a large enough effect in the repeat runs; an effect the other way counts as inactive or inconclusive; note: nearly all actives have a fitted effect of over 55% in size; note: potency is the fitted concentration of half-maximal effect)
In short: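 Cytotoxicity was multiplexed with the Nrf2/ARE luciferase assay in the same wells. Stably transfected HaCaT keratinocytes were treated with test compounds for 23 h at 37 C. Cell viability was then measured by CellTiter-Fluor fluorescence.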

[2] = Nuclear factor erythroid 2-related factor 2/antioxidant responsive element (Nrf2/ARE) small molecule agonists: luciferase reporter gene qHTS assay in human keratinocytes (AID 1919969); note: nearly all actives have a fitted effect of over 35% in size; note: potency is the fitted concentration of half-maximal effect
[3] = biological target: Gonadotropin-releasing hormone receptor (Homo sapiens) (UniProt P30968); assay: Human gonadotropin-releasing hormone receptor (GnRHR) small molecule agonists, calcium flux assay in GnRHR-HEK293 cells (AID 1920063); note: nearly all actives have a fitted effect of over 35% in size; note: potency is the fitted concentration of half-maximal effect
In short: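 Agonist activity was measured as intracellular calcium flux in HEK293 cells engineered to stably express human GnRHR. After dye loading for 1 hour at 37 C, compounds in DMSO were added and fluorescence was followed for 3 minutes.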

[4] = biological target: KiSS-1 receptor (Homo sapiens) (UniProt Q969F8); assay: Human kisspeptin (KISS1R) small molecule agonists, calcium flux assay in KISS1R-HEK293 cells (AID 1920064; active = well fitted curve in the direction sought with a large enough effect in the repeat runs; an effect the other way counts as inactive or inconclusive)
In short: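 Agonist activity is monitored as intracellular calcium rise in engineered HEK293 cells carrying human KISS1R. Cells are dye-loaded for 1 h at 37 C before compound addition, and fluorescence is recorded for 3 min.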

[5] = G protein-coupled receptor (GPCR) small molecule agonists, calcium flux assay: HEK293 wild type cell line counter screen (AID 1920065)
In short: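 Seed cells, incubate 18 h (37 C, 5% CO2); add calcium dye, 1 h at 37 C; pin-transfer compounds, ATP control or DMSO; read fluorescence 480/540 nm each second for 3 min.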

[6] = p53 small molecule agonists, cell-based qHTS assay with human liver microsomes: qHTS cell viability counter screen (AID 1963579); note: nearly all actives have a fitted effect of over 45% in size; note: potency is the fitted concentration of half-maximal effect
In short: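 Cells carrying the p53 response-element beta-lactamase reporter are treated for 16 h at 37 C with test compounds in the presence of human liver microsomes and NADPH (both 0.5 mg/mL final); ATP-based CellTiter-Glo luminescence then reports viability.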

[7] = p53 small molecule agonists, cell-based qHTS assay: qHTS cell viability counter screen (AID 1963581); note: nearly all actives have a fitted effect of over 45% in size; note: potency is the fitted concentration of half-maximal effect
In short: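 Viability was counter-screened in parallel with the p53 agonist reporter by measuring intracellular ATP luminescence in the same HCT-116 p53RE-bla wells after 16 h compound treatment at 37 C.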

[8] = biological target: 5-hydroxytryptamine receptor 2A (Homo sapiens) (UniProt P28223); assay: 5-hydroxytryptamine receptor 2A (HTR2A) small molecule antagonists, cell-based qHTS assay (AID 1963586); note: nearly all actives have a fitted effect of over 45% in size
In short: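 CHO cells stably expressing human HTR2A were plated for 18 h at 37 C, then loaded with calcium dye for 1 h. Compounds were preincubated 5 min at room temperature before DOI (4 nM solution) was added. Kinetic fluorescence was read for 3 min.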

[9] = biological target: 5-hydroxytryptamine receptor 2A (Homo sapiens) (UniProt P28223); assay: 5-hydroxytryptamine receptor 2A (HTR2A) small molecule agonists, cell-based qHTS assay (AID 1963587); note: nearly all actives have a fitted effect of over 30% in size
In short: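 Kinetic calcium-flux fluorescence (2 min, 1 sec intervals) after compound addition in agonist mode. HTR2A-CHO cells were cultured 18 h, then dye-loaded 1 h at 37 C.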

[10] = biological target: Muscarinic acetylcholine receptor M1 (Homo sapiens) (UniProt P11229); assay: Cholinergic receptor muscarinic 1 (CHRM1) small molecule antagonists, cell-based qHTS assay (AID 1963588); note: nearly all actives have a fitted effect of over 40% in size; note: potency is the fitted concentration of half-maximal effect
In short: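 Compounds were tested at 15 concentrations in three independent runs. Dye-loaded CHRM1-CHO cells were exposed 5 min at room temperature before stimulation by acetylcholine added at 50nM. Intracellular calcium was read kinetically on FDSS for 3 min.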

[11] = biological target: Muscarinic acetylcholine receptor M1 (Homo sapiens) (UniProt P11229); assay: Cholinergic receptor muscarinic 1 (CHRM1) small molecule agonists, cell-based qHTS assay (AID 1963589); note: nearly all actives have a fitted effect of over 35% in size
In short: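 Cells were plated and incubated 18 h at 37 C/5% CO2, loaded with calcium dye for 1 h at 37 C, then treated with compounds in DMSO. Fluorescence was recorded kinetically at 1 sec intervals.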

[12] = cAMP Responsive Elements (CRE) small molecule agonists, cell-based qHTS assay (AID 1963590)
In short: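 Cells carrying a CRE-driven beta-lactamase reporter (HEK 293T) are seeded, incubated overnight (18 h), and treated with test compounds for 3 h at 37 C; reporter activity is then detected with a FRET substrate after 2 h at room temperature.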

[13] = cAMP Responsive Elements (CRE) small molecule antagonists, cell-based qHTS assay (AID 1963591; active = well fitted inhibition curve with a large enough effect in the signal ratio in the repeat runs, not every such curve was filed as active; the % refers to the signal ratio)
In short: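 Cells (CRE-bla HEK 293T, DMEM with 10% dialyzed FBS and 25 mM HEPES) are seeded and incubated 18 h. Compounds are added with NKH477 agonist at 0.25 uM final for 3 h, then FRET substrate for 2 h.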

[14] = biological target: Beta-2 adrenergic receptor (Homo sapiens) (UniProt P07550); assay: Adrenergic beta2 receptor (ADRB2) small molecule antagonists, cell-based qHTS assay (AID 1963592); note: series mostly up to about 92 µM; nearly all actives have a fitted effect of over 50% in size
In short: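 Assay format: CHO-ADRB2 cells, 18-20hr seeding at 37C/5% CO2, then compound plus 1nM isoproterenol agonist mix for 0.5hr RT. Homogeneous time-resolved fluorescence cAMP detection after 1hr, expressed as 665/615 nm ratio.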

[15] = biological target: D(2) dopamine receptor (Homo sapiens) (UniProt P14416); assay: Dopamine D2 receptor (DRD2) small molecule agonists, cell-based qHTS assay (AID 1963594); note: nearly all actives have a fitted effect of over 35% in size
In short: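 cAMP accumulation in DRD2-HEK293 cells measured by HTRF after 1 h detection; compounds added 10 min before NKH477 (200nM […]) forskolin-analogue stimulation, 30 min at room temperature, with Ro20-1724 present at 0.1 mM final.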

[16] = biological target: D(2) dopamine receptor (Homo sapiens) (UniProt P14416); assay: Dopamine D2 receptor (DRD2) small molecule antagonists, cell-based qHTS assay (AID 1963595; active = well fitted inhibition curve with a large enough effect in the signal ratio in the repeat runs, with a control signal flat; the % refers to the signal ratio; note: potency is the fitted concentration of half-maximal effect)
In short: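 Antagonist mode in DRD2-HEK293 cells: after compound addition with 0.1 mM Ro20-1724, cells received quinpirole (12 nM) and NKH477 (200 nM) for 30 min at room temperature; HTRF cAMP read after 1 h detection.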

[17] = p53 small molecule agonists, cell-based qHTS assay with rat liver microsomes: qHTS cell viability counter screen (AID 1963580); note: nearly all actives have a fitted effect of over 45% in size; note: potency is the fitted concentration of half-maximal effect
In short: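 Cytotoxicity counter screen: intracellular ATP read by CellTiter-Glo luminescence in the p53 reporter wells. HCT-116 p53RE-bla cells were treated for 16 h at 37 C alongside rat liver microsomes and NADPH, each 0.5 mg/mL final.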

[18] = biological target: Beta-2 adrenergic receptor (Homo sapiens) (UniProt P07550); assay: Adrenergic beta2 receptor (ADRB2) small molecule agonists, cell-based qHTS assay (AID 1963593);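 note: CHO cells stably overexpressing human ADRB2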
In short: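 CHO cells stably over-expressing ADRB2 were plated overnight at 37C, then dosed with compounds plus a stimulation mix containing 100uM IBMX and 25uM Ro-20-1724 for 0.5hr at room temperature. cAMP was measured by HTRF competition, 1hr.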

[19] = p53 small molecule agonists, cell-based qHTS assay with human liver microsomes (AID 1963577)
In short: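 Compounds act here after metabolic activation: human liver microsomes and NADPH, both at 0.5 mg/mL final, were co-added to p53RE-bla cells. Incubation ran 16 h at 37 C, followed by LiveBLAzer detection.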

[20] = p53 small molecule agonists, cell-based qHTS assay with rat liver microsomes (AID 1963578)
In short: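 Read-out is beta-lactamase reporter fluorescence (LiveBLAzer, 2 h, room temperature, dark) in p53RE-bla cells treated 16 h at 37 C with compound, rat liver microsomes and NADPH, both 0.5 mg/mL final.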

Measured: Potency

Chain of KiSS-1 receptor (Homo sapiens) (Q969F8 whole entry, looked up): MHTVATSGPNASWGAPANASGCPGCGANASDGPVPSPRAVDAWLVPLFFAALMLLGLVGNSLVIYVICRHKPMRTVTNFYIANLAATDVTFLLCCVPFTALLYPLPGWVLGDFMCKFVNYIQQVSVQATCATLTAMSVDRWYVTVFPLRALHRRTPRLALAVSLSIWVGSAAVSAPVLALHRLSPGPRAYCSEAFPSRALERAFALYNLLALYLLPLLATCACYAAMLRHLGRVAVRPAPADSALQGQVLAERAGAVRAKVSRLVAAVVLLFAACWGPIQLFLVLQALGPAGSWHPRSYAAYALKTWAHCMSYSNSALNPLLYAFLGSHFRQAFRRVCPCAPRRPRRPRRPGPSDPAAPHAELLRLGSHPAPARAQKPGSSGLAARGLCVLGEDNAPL
Chain of 5-hydroxytryptamine receptor 2A (Homo sapiens) (P28223 whole entry, looked up): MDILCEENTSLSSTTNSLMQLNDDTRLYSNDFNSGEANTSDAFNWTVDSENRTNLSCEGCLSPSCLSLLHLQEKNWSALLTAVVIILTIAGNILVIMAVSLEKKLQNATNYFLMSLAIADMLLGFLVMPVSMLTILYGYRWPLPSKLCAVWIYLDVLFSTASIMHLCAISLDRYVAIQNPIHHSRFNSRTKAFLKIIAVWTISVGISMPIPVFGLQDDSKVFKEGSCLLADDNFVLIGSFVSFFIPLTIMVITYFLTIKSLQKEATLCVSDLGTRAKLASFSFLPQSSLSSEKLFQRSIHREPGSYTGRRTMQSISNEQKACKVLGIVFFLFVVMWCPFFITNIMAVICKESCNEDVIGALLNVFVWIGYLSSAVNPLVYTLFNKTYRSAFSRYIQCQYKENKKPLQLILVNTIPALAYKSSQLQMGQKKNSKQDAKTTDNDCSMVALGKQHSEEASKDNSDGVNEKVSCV
Chain of Beta-2 adrenergic receptor (Homo sapiens) (P07550 whole entry, looked up): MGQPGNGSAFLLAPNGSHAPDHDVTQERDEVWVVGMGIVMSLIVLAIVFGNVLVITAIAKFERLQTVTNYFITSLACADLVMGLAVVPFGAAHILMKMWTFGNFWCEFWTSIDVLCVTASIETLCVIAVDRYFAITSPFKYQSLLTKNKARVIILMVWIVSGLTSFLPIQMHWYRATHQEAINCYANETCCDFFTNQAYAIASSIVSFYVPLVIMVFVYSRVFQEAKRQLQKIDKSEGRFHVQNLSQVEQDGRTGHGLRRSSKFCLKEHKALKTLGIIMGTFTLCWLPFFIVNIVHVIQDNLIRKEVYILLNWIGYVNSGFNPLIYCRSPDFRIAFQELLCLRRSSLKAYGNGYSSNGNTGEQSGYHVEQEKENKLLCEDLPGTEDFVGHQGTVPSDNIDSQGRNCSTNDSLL
Chain of Gonadotropin-releasing hormone receptor (Homo sapiens) (P30968 whole entry, looked up): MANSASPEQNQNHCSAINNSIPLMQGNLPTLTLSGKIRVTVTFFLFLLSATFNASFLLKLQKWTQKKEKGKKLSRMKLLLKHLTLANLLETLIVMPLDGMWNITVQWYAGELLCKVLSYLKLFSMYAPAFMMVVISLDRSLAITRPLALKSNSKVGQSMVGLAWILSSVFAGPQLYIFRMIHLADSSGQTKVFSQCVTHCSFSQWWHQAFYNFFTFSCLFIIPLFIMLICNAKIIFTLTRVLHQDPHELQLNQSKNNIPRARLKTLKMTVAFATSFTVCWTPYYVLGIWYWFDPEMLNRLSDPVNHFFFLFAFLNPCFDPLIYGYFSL
Chain of Muscarinic acetylcholine receptor M1 (Homo sapiens) (P11229 whole entry, looked up): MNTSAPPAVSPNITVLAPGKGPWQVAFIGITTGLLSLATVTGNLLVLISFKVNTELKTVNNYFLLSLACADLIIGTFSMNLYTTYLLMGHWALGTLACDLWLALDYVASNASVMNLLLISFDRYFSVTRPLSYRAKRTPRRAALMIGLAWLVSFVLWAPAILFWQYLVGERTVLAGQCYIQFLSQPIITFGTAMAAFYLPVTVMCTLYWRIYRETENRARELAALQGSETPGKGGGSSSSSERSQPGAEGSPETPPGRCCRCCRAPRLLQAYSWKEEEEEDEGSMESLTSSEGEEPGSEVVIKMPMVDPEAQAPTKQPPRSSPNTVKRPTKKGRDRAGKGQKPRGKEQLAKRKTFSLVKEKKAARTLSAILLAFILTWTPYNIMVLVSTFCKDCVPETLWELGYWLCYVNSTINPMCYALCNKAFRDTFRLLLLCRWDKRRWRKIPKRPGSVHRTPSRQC
Chain of D(2) dopamine receptor (Homo sapiens) (P14416 whole entry, looked up): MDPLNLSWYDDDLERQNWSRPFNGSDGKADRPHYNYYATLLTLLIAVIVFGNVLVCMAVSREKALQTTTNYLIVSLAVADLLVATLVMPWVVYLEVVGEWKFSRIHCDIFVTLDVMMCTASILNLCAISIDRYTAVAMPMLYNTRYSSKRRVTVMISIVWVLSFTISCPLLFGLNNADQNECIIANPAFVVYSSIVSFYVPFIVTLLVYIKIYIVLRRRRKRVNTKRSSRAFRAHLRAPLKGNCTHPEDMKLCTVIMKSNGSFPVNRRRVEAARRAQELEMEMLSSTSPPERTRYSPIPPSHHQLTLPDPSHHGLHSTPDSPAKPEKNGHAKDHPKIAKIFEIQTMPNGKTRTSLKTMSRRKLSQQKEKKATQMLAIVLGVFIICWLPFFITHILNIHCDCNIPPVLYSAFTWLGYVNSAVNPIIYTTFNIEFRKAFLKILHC

C/C=C/C=O
active: [2] 58.4 µM
not listed: [17] | [18] | [19] | [20]
inactive: all other assays above

O=C1CN=C(c2ccccc2)c2cc([N+](=O)[O-])ccc2N1
not listed: [8] | [9] | [10] | [11] | [18] | [19] | [20]
inactive: all other assays above

Cc1cc(C(F)(C(F)(F)F)C(F)(F)F)ccc1NC(=O)c1cccc(I)c1C(=O)NC(C)(C)CS(C)(=O)=O
not listed: [7] | [13] | [18] | [19] | [20]
inactive: all other assays above

CC(C)N(CCC(C(N)=O)(c1ccccc1)c1ccccn1)C(C)C (stereo not drawn)
active: [10] 2.05 µM
not listed: [7] | [15] | [19] | [20]
inactive: all other assays above

c1ccc(Nc2ccc(Nc3ccccc3)cc2)cc1
inactive: [1] | [3] | [4] | [5] | [6] | [17] | [7] | [13] | [14] | [16]
active: [2] 27.2 µM

CCCCc1ccccc1
not listed: [6] | [14] | [19] | [20]
inactive: all other assays above

Brc1ccccc1
not listed: [5] | [8] | [9] | [10] | [11] | [12] | [14] | [18]
inactive: all other assays above

CC(=O)[O][Pb]([c]1ccccc1)([c]1ccccc1)[c]1ccccc1
inactive: [4] | [19] | [20] | [8]
active: [1] 3.86 µM | [2] 0.864 µM | [3] 30.9 µM | [6] 4.08 µM | [17] 8.14 µM | [16] 4.33 µM

NNC(N)=O
not listed: [6] | [13] | [18] | [19] | [20]
inactive: all other assays above

O=C(OC1CCCCC1)c1ccccc1C(=O)OC1CCCCC1
not listed: [6] | [12] | [16] | [19] | [20]
inactive: all other assays above

NNCCO
not listed: [6] | [17] | [19] | [20]
inactive: all other assays above

Cc1nc2ccccc2c(=O)n1-c1ccccc1Cl
not listed: [5] | [18]
inactive: all other assays above

CCCCP(CCCC)CCCC
not listed: [5] | [12]
inactive: all other assays above

CCN[C@@H](C)Cc1ccccc1
not listed: [5] | [7] | [14]
inactive: all other assays above

CC(=O)Nc1cc([As](=O)(O)O)ccc1O
not listed: [5] | [8] | [11] | [12] | [15] | [18]
inactive: all other assays above

C#CC1(O)CCCCC1
not listed: [5] | [15] | [20]
inactive: all other assays above

O=[N+]([O-])c1cccc2c([N+](=O)[O-])cccc12
active: [2] 61.4 µM | [7] 23.1 µM
not listed: [6] | [12] | [13] | [18] | [19] | [20]
inactive: all other assays above

CCOP(=O)(N=C1SCCS1)OCC
not listed: [6] | [14] | [17] | [19] | [20]
inactive: all other assays above
